Our source for the binding signal values is article PMC8384837, “Expanding the binding specificity for RNA recognition by a PUF domain”.

PUM1 PUF domain R5-DWY, sequence (Q14671 828-1176 C1007D/R1008W/Q1011Y): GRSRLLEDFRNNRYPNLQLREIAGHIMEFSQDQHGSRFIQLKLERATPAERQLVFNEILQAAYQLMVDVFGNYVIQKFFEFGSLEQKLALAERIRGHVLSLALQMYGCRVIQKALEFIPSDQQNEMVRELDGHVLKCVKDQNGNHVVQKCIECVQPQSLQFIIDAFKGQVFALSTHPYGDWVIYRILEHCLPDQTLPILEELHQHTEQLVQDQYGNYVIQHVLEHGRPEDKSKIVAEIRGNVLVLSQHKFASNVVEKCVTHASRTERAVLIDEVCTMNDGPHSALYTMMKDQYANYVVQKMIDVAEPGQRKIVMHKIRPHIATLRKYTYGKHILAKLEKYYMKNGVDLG

The first assay deals with PUM1 PUF domain R5-RQQ (Homo sapiens, UniProt Q14671 828-1176, C1007R;R1008Q). The assay is described as follows: yeast three-hybrid, YBZ-1, SC-Leu-His + 0.5 mM 3-AT, 4 days. The settings on record: tags: N-Gal4 AD-HA kept; label: inside an RPR1-promoter hybrid RNA with tandem MS2 sites; ssRNA. In a few lines: (§1)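 Each repeat of the Pumilio-1 PUF domain was randomized at its three base-contacting residues, and these libraries were co-expressed from a centromeric plasmid with matching RNA elements in strain YBZ-1. After four days on SC-Leu (input) or SC-Leu-His + 0.5 mM 3-AT (selection), the repeat regions were PCR-amplified and Illumina-sequenced. The interaction score compares variant frequency between input and selection as a log change, computed in log2 with a pseudocount of 1 for absent variants.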
“GGCUAGAACUAGUGGAUCCCCCGGCGCCCGGCGGCUCGAGCCCGGGUAAGUGUCAAUAGUCUGCAUGCCGCCGGGCGCCAUGCCUGCAGGUCGACUCUAGAAAACAUG”: the binding signal was 5.36 log2 enrichment (interaction score). For “GGCUAGAACUAGUGGAUCCCCCGGCGCCCGGCGGCUCGAGCCCGGGUAAGUGUGAAUAGUCUGCAUGCCGCCGGGCGCCAUGCCUGCAGGUCGACUCUAGAAAACAUG”, the binding signal is 1.47 log2 enrichment (interaction score). On the same count and under the same terms, then “GGCUAGAACUAGUGGAUCCCCCGGCGCCCGGCGGCUCGAGCCCGGGUAAGUGUUAAUAGUCUGCAUGCCGCCGGGCGCCAUGCCUGCAGGUCGACUCUAGAAAACAUG”, with 5.69 log2 enrichment (interaction score).

Another assay deals with PUM1 PUF domain R4-QPG (Homo sapiens, UniProt Q14671 828-1176, N971Q;H972P;Q975G). The assay is described as above. The settings on record: tags: N-Gal4 AD-HA kept; label: inside an RPR1-promoter hybrid RNA with tandem MS2 sites; ssRNA. In a few lines: as §1
PUM1 PUF domain R4-QPG, sequence (Q14671 828-1176 N971Q/H972P/Q975G): as the sequence (Q14671 828-1176 C1007D/R1008W/Q1011Y) above, with N144Q, H145P, Q148G, D180C, W181R, Y184Q counted along it
With “GGCUAGAACUAGUGGAUCCCCCGGCGCCCGGCGGCUCGAGCCCGGGUAAGUGUACAUAGUCUGCAUGCCGCCGGGCGCCAUGCCUGCAGGUCGACUCUAGAAAACAUG”, the binding signal is 3.33 log2 enrichment (interaction score).

On to “GGCUAGAACUAGUGGAUCCCCCGGCGCCCGGCGGCUCGAGCCCGGGUAAGUGUAUAUAGUCUGCAUGCCGCCGGGCGCCAUGCCUGCAGGUCGACUCUAGAAAACAUG”, for which the binding signal was 5.06 log2 enrichment (interaction score). The same measure, in the same setting: to “GGCUAGAACUAGUGGAUCCCCCGGCGCCCGGCGGCUCGAGCCCGGGUAAGUGUAAAUAGUCUGCAUGCCGCCGGGCGCCAUGCCUGCAGGUCGACUCUAGAAAACAUG” belongs 2.21 log2 enrichment (interaction score).

Another assay has as its target PUM1 PUF domain R5-DWY (Homo sapiens, UniProt Q14671 828-1176, C1007D;R1008W;Q1011Y). The assay is described as above. The settings on record: tags: N-Gal4 AD-HA kept; label: inside an RPR1-promoter hybrid RNA with tandem MS2 sites; ssRNA. In a few lines: as §1
For the sequence “GGCUAGAACUAGUGGAUCCCCCGGCGCCCGGCGGCUCGAGCCCGGGUAAGUGUCAAUAGUCUGCAUGCCGCCGGGCGCCAUGCCUGCAGGUCGACUCUAGAAAACAUG”, the binding signal is 1.16 log2 enrichment (interaction score).

As to “GGCUAGAACUAGUGGAUCCCCCGGCGCCCGGCGGCUCGAGCCCGGGUAAGUGUGAAUAGUCUGCAUGCCGCCGGGCGCCAUGCCUGCAGGUCGACUCUAGAAAACAUG”, the binding signal was 2.39 log2 enrichment (interaction score). The same measure, in the same setting: to “GGCUAGAACUAGUGGAUCCCCCGGCGCCCGGCGGCUCGAGCCCGGGUAAGUGUAAAUAGUCUGCAUGCCGCCGGGCGCCAUGCCUGCAGGUCGACUCUAGAAAACAUG” belongs 6.99 log2 enrichment (interaction score).
